Test results reported in PubChem BioAssay (NCATS).
Results filed as inconclusive are left out. Active and inactive are the calls of the source. The call rests on the fitted dose curve; in most records, active means well fitted curve in the direction sought with a large enough effect; inconclusive means small, poorly fitted or top-dose-only effect, or another doubt; inactive means no such curve, though single readings can be large; an effect the other way counts as inactive or inconclusive.

Tests used:
[1] = test system: HACAT; test: qHTS assay to identify novel small-molecules to repurpose for Merkel cell carcinoma treatment (AID 1296009); conditions: MCC and control cell lines, CellTiter-Glo viability, 72 h; at 44.8 µM (top of the series) unless noted; further: nearly all actives have a fitted effect of over 60% in size
Method in brief: (§1)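 72 hr, 37 degree celsius; NPC 8-pt / MIPE 11-pt dose response; compound pinned in DMSO; CellTiter-Glo, 10 min RT, luminescence; normalized to no-cell and DMSO controls.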

[2] = test system: NIH3T3; test: as above; conditions: MCC and control cell lines, CellTiter-Glo viability, 72 h; at 44.8 µM (top of the series) unless noted
Method in brief: as §1

[3] = test system: C33A; test: Primary qHTS to identify gynecologic anti-cancer compounds using libraries of approved drugs and bioactive compounds (AID 1345084); conditions: Gynecologic cancer cell panel viability, ATPlite luminescence, 48 h; series mostly up to 57.5 µM; further: on the % scale 0 is the no-effect control and ±100 the full control effect; nearly all actives have a fitted effect of over 55% in size
Method in brief: (§2)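 Five-point cytotoxicity, 48 h drug exposure at 37 C, 5% CO2, on cells seeded 16 h beforehand. ATP content read by ATPlite luminescence.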

[4] = test system: CAOV3; test: as above; conditions: Gynecologic cancer cell panel viability, ATPlite luminescence, 48 h; series mostly up to 57.5 µM
Method in brief: as §2

[5] = test system: CASKI; test: as above; conditions: Gynecologic cancer cell panel viability, ATPlite luminescence, 48 h; series mostly up to 57.5 µM
Method in brief: as §2

[6] = test system: Es-2; test: as above; conditions: Gynecologic cancer cell panel viability, ATPlite luminescence, 48 h; series mostly up to 57.5 µM
Method in brief: as §2

[7] = test system: HeLa; test: as above; conditions: Gynecologic cancer cell panel viability, ATPlite luminescence, 48 h; series mostly up to 57.5 µM
Method in brief: as §2

[8] = test system: Hek293T; test: as above; conditions: Gynecologic cancer cell panel viability, ATPlite luminescence, 48 h, control line for the selectivity index; series mostly up to 57.5 µM
Method in brief: as §2

[9] = test system: JEG-3; test: as above; conditions: Gynecologic cancer cell panel viability, ATPlite luminescence, 48 h; series mostly up to 57.5 µM
Method in brief: as §2

CCCCNc1nc(N)c2[nH]c(=O)n(Cc3ccc(OCCN(C)C)nc3)c2n1
inactive: outcome [1] | outcome [2] inactive; activator | Potency [3] | Potency [4] | outcome [5] | Potency [6] | Potency [7] | Potency [8] | Potency [9]

C[C@]1(OC(=O)/C=C/c2ccc(O)cc2)C[C@@H](O)[C@]2(O)C=CO[C@@H](O[C@@H]3O[C@H](CO)[C@@H](O)[C@H](O)[C@H]3O)C12 (stereo partly specified)
inactive: outcome [1] inactive [at 17.4 µM] | outcome [2] inactive [at 17.4 µM] | Potency [3] | Potency [4] | outcome [5] | Potency [6] | Potency [7] | Potency [8] | Potency [9]

C=CCc1ccc(O[C@@H]2O[C@H](CO)[C@@H](O)[C@H](O)[C@H]2O)c(O[C@@H]2O[C@H](CO)[C@@H](O)[C@H](O)[C@H]2O)c1
inactive: outcome [1] inactive [at 17.4 µM] | outcome [2] inactive [at 17.4 µM] | Potency [3] | Potency [4] | outcome [5] | Potency [6] | Potency [7] | Potency [8] | Potency [9]

O=C(NC1CCN(CC(F)(F)F)CC1)c1ccc(-c2cccc(F)c2)nc1
inactive: outcome [1] | outcome [2] | Potency [3] | Potency [4] | outcome [5] | Potency [6] | Potency [7] | Potency [8] | Potency [9]

C=C1CC2C3(C)C=CC(=O)OC(C)(C)C3CC(OC(C)=O)C2(C)C2C(=O)OC(C)C(=O)C12C (stereo unspecified)
inactive: outcome [1] inactive [at 17.4 µM] | outcome [2] inactive [at 17.4 µM] | Potency [3] | Potency [4] | outcome [5] | Potency [6] | Potency [7] | Potency [8] | Potency [9]

CNC(=O)c1ccc2c(c1)CCO[C@H]2CCN1CCN(c2ccc(C(N)=O)cc2)CC1
inactive: outcome [1] | outcome [2] | Potency [3] | Potency [4] | outcome [5] | Potency [6] | Potency [7] | Potency [8] | Potency [9]

C/C=C1/CC2C(=O)Nc3cc(O)c(OC)cc3C(=O)N2C1 (stereo unspecified)
inactive: outcome [1] | outcome [2] | Potency [3] | Potency [4] | outcome [5] | Potency [6] | Potency [7] | Potency [8] | Potency [9]

C/C=C1\[C@H](O[C@@H]2O[C@H](CO)[C@@H](O)[C@H](O)[C@H]2O)OC=C(C(=O)O)[C@H]1CC(=O)OCCc1ccc(O)cc1
inactive: outcome [1] inactive [at 17.4 µM] | outcome [2] inactive [at 17.4 µM] | Potency [3] | Potency [4] | outcome [5] | Potency [6] | Potency [7] | Potency [8] | Potency [9]

CC(C)C1CCC(C(=O)N[C@@H](Cc2ccccc2)C(=O)O)CC1 (stereo partly specified)
inactive: outcome [1] | outcome [2] | Potency [3] | Potency [4] | outcome [5] | Potency [6] | Potency [7] | Potency [8] | Potency [9]

C[C@@]1(C(=O)O)CCC[C@@]2(C)C3=CC[C@H]4C[C@@]3(CC[C@H]12)CC4(O)CO (stereo partly specified)
inactive: outcome [1] | outcome [2] | Potency [3] | Potency [4] | outcome [5] | Potency [6] | Potency [7] | Potency [8] | Potency [9]

COc1cc(/C=C/CO[C@@H]2O[C@H](CO)[C@@H](O)[C@H](O)[C@H]2O)cc(OC)c1O[C@@H]1O[C@H](CO)[C@@H](O)[C@H](O)[C@H]1O
inactive: outcome [1] inactive [at 17.4 µM] | outcome [2] inactive [at 17.4 µM] | Potency [3] | Potency [4] | outcome [5] | Potency [6] | Potency [7] | Potency [8] | Potency [9]

C[C@@H]1O[C@@H](O[C@@H]2[C@@H](O)[C@H](O[C@H]3[C@H](O[C@H]4CC[C@@]5(C)C(CC[C@]6(C)C5CC=C5[C@@H]7CC(C)(C)CC[C@]7(C(=O)O[C@@H]7O[C@H](CO)[C@@H](O)[C@H](O)[C@H]7O)CC[C@]56C)C4(C)C)O[C@H](C(=O)O)[C@@H](O)[C@@H]3O)OC[C@H]2O)[C@H](O)[C@H](O)[C@H]1O (stereo partly specified)
inactive: outcome [1] inactive [at 9.27 µM] | outcome [2] inactive [at 9.27 µM] | activity change, negative = cytotoxicity [3] -13.9% [at 11.6 µM] | activity change, negative = cytotoxicity [4] -6.12% [at 11.6 µM] | activity change, negative = cytotoxicity [5] -1.32% [at 11.6 µM] | activity change, negative = cytotoxicity [6] -9.99% [at 11.6 µM] | activity change, negative = cytotoxicity [7] -3.66% [at 11.6 µM] | activity change, negative = cytotoxicity [8] -0.983% [at 11.6 µM] | activity change, negative = cytotoxicity [9] -0.837% [at 11.6 µM]

C[C@@H]1CC[C@]2(C(=O)O)CC[C@]3(C)C(=CCC4[C@@]5(C)C[C@@H](O)[C@H](O)[C@@](C)(CO)C5CC[C@]43C)C2[C@H]1C (stereo partly specified)
inactive: outcome [1] inactive [at 17.4 µM] | outcome [2] inactive [at 17.4 µM] | Potency [3] | Potency [4] | outcome [5] | Potency [6] | Potency [7] | Potency [8] | Potency [9]

C/C=C(\C)C(=O)OC1CC2C(CC=C3CC(OC4CC(OC)C(OC5CC(OC)C(OC6CC(OC)C(OC7CC(OC)C(OC8CC(OC)C(OC9OC(CO)C(O)C(O)C9O)C(C)O8)C(C)O7)C(C)O6)C(C)O5)C(C)O4)CCC32C)C2(O)CCC(C(C)=O)C12C (stereo unspecified)
inactive: outcome [1] inactive [at 9.27 µM] | outcome [2] inactive [at 9.27 µM] | activity change, negative = cytotoxicity [3] 4.48% [at 6.55 µM] | activity change, negative = cytotoxicity [4] -9.87% [at 6.55 µM] | activity change, negative = cytotoxicity [5] -6.32% [at 6.55 µM] | activity change, negative = cytotoxicity [6] 2.25% [at 6.55 µM] | activity change, negative = cytotoxicity [7] 6.7% [at 6.55 µM] | activity change, negative = cytotoxicity [8] -0.353% [at 6.55 µM] | activity change, negative = cytotoxicity [9] 3.01% [at 6.55 µM]
